These compounds were tested on T1, DRAK1. Conditions: concentration: 1 μM, replicates: in singlicate; n = 1.
T1 construct: gene STK17A
`COc1cc2ncnc(Nc3cccc(Br)c3)c2cc1OC.Cl` [GI230329] was tested, and the “%Inh” value was 34%. With `CS(=O)(=O)CCNCc1nc(-c2ccc3ncnc(Nc4ccc(OCc5ccccc5)c(Cl)c4)c3c2)cs1.Cl` [GW582764] the “%Inh” value was 4%. For `COc1ccc2cc(-c3nc(-c4ccccc4C(C)C)[nH]c3-c3ccncc3)ccc2c1` [SB-660566], the “%Inh” value was 6%. For `COc1ccc(Nc2nccc(N3CCC(NC(=O)C(C)c4ccc(Cl)cc4)CC3)n2)cc1` (stereo not shown) [GSK1379812], the “%Inh” value was 0%. For `Cc1ccccc1-c1cc(-c2c[nH]nc2-c2ccccn2)ccn1` [GW680061], the “%Inh” value was 2%. `CC[C@@H]1CO[C@H](C(=O)Nc2ccccc2)CN1c1cc(-c2ccc3c(N)n[nH]c3c2)nc(NC)n1` [GSK2376236] was tested, and the “%Inh” value was 95.3%. `O=C1NC(=O)C(c2ccc(Cl)cc2)=C1Nc1cccc(Cl)c1` [SB-317651] was tested, and the “%Inh” value was 4%. `Cc1c(Cn2c3ccccc3n3c(=O)cc(N4CCOCC4)nc23)cccc1C(F)(F)F` [GSK2306394] was tested, and the “%Inh” value was 0%. With `Cc1ccc(NC(=O)Nc2ccccc2F)cc1-c1ccc(C(=O)Nc2ccncc2)cc1` [GSK1398477] the “%Inh” value was 1%. In the case of `O=c1cc(N2CCOCC2)nc2n(Cc3cccc(Cl)c3Cl)c3ccccc3n12` [GSK2299009], the “%Inh” value is reported as 3%. In the case of `CC(=O)c1c(C)c2cnc(Nc3ccn(C)n3)nc2n(C2CCCC2)c1=O`, the “%Inh” value is reported as 0%. For `COc1cccc(CNC(=O)NC2CCN(c3ccnc(Nc4ccc(F)cc4)n3)C2)c1` (stereo not shown) [GSK1379723], the “%Inh” value was 0%. With `CC(=O)c1c(C)c2cnc(Nc3ccc(N4CCNCC4)cn3)nc2n(C2CCCC2)c1=O` the “%Inh” value was 8%.
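Also: KINOMEscan kinase panel screen.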
